ClpP mod: qHTS Assay for Activators of ClpP. Potency, µM (series often up to 57.5 µM), for the others: at the highest dose activity change, negative = active. purified B. subtilis ClpP, FRET peptide cleavage, 20 min. AID 651965, 2013. actives 1.9% (n = 340,000). ATP-dependent Clp protease proteolytic subunit (Bacillus subtilis (strain 168)), P80244; active = well fitted falling curve with a large enough effect; inconclusive = small, poorly fitted or top-dose-only effect; inactive = no such curve, though single readings can be large or run the other way; note: potency is the fitted concentration of half-maximal effect; the source files actives as falling curves though it sought activators and does not explain the sign; nearly all actives have a fitted effect of over 65% in size
Target sequence (P80244 whole entry, looked up): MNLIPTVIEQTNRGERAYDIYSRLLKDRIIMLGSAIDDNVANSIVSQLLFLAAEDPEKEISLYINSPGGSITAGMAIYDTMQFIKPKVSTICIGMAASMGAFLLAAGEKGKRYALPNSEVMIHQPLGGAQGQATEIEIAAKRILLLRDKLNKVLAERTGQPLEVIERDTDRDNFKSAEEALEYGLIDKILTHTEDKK
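FRET quenching reversal measured ClpP activation: 10 microg/mL B. subtilis ClpP at pH 8 with the FRET-FV decapeptide, read at 430 nm after 320 nm excitation. The 20-min minus 0-min signal was scaled between DMSO/no-enzyme wells and ADEP (5.8 microM final).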
IL1B secr inh: qHTS for Inhibitors of Inflammasome Signaling: IL-1-beta AlphaLISA Primary Screen; THP-1 LPS/ATP IL-1B secretion, AlphaLISA, 16 h; stronger effect = lower value; activity change, % at 57.5 µM; actives 4.7% (n = 360,000); AID 743279, 2014; in the data active = activity change below about -50%; inconclusive = mostly about -30% to -49%; note: % is set by controls: 0 for no effect and ±100 for the full control effect
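THP-1 cells pretreated 1 hr with compounds (up to 57.5 uM final), then stimulated with LPS (250 ng/mL final) plus ATP (1.25 mM final); secreted IL-1B measured by AlphaLISA after 16 hr, decreased signal indicating inhibition.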
D3 ag: qHTS of D3 Dopamine Receptor Agonist: qHTS; AID 652048, 2013; max activation, %; D3R DiscoveRx beta-arrestin cells, luminescence, 90 min; actives 0.58% (n = 410,000); in the data active = max activation above about 30%; note: 0% is about no effect
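Agonist-mode cell screen: cells plated at 1500/well and incubated overnight at 37 °C, then exposed to library compounds for 90 min at 37 °C. Detection reagent was added for 30–60 min at room temperature, and luminescence was read.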
DT40 TDP1 no CPT: qHTS for Inhibitors of human tyrosyl-DNA phosphodiesterase 1 (TDP1): qHTS in cells in absence of CPT | DT40 Tdp1-/- hTDP1 cells, no CPT, ATP luminescence, 48 h | Potency, µM (top dose mostly 46.2 µM), without a hit: at the highest dose activity change, negative = growth inhibition, usual class: inhibitors | actives 15% (n = 420,000); note: potency is the fitted concentration of half-maximal effect; % is set by controls: 0 for no effect and ±100 for the full control effect; nearly all actives have a fitted effect of over 55% in size
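Chicken DT40 Tdp1-/- cells stably complemented with human TDP1 were seeded at 400 cells/well with DMSO in place of 20 nM camptothecin. After compound pinning, cells grew at least 48 hr at 37 °C; viability read by CellTiter-Glo luminescence.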
DRD3 antagonist: qHTS of D3 Dopamine Receptor Antagonist: qHTS. max response, negative = inhibition, %. D3R cells, DiscoveRx beta-arrestin luminescence, antagonist mode; stronger effect = lower value. actives 2.5% (n = 360,000). D(3) dopamine receptor (Homo sapiens), P35462; in the data active = max response below about -50%; inconclusive = no clear call, values can overlap the other calls; note: % is set by controls: 0 for no effect and ±100 for the full control effect
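Cells plated overnight at 1500 cells/well, then exposed to library compounds with dopamine controls for 90 minutes at 37 degrees C. DiscoveRx reagent added for 30–60 minutes at room temperature; luminescence read, quantitative HTS format.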
DT40 TDP1 CPT: qHTS for Inhibitors of human tyrosyl-DNA phosphodiesterase 1 (TDP1): qHTS in cells in presence of CPT | chicken DT40 Tdp1-/-;hTDP1 cells + 20 nM CPT, ATP luminescence, 48 h | Potency, µM (doses to about 46.2 µM), without a hit: at the highest dose activity change, negative = growth inhibition, most hits filed as inhibitors | actives 12% (n = 420,000) | AID 686979, 2013; note: potency is the fitted concentration of half-maximal effect; % is set by controls: 0 for no effect and ±100 for the full control effect; nearly all actives have a fitted effect of over 55% in size
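Chicken DT40 Tdp1-/- cells stably complemented with human TDP1 were seeded at 400 cells/well in medium containing 20 nM camptothecin, exposed to pin-transferred compounds, and grown at 37 °C for at least 48 hr. Viability was read as ATP luminescence.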
* hit, by the source's call; ? = inconclusive; / = no result given. Only some compounds are listed: those with a hit (about 21% of all), similar ones and a draw of the others. Unless noted, calls come from the whole dose curve; as a rule, active = well fitted inhibition curve with a large enough effect; inconclusive = small, poorly fitted or top-dose-only effect; inactive = flat fitted curve, though single readings scatter.

SMILES	ClpP mod	IL1B secr inh	D3 ag	DT40 TDP1 no CPT	DRD3 antagonist	DT40 TDP1 CPT
COc1ccc(-c2cccc(-c3cc(=O)oc4cc5c(cc34)OCO5)c2)cc1	?	18.2	4.7	?	56.2	?
CCn1c(/C=C2\C(=O)Nc3ccccc32)nc2ccccc2c1=O	-1.2%	?	-11.8	16.4µM*	25.8	?
Cc1cc(C)nc(NS(=O)(=O)c2ccc(NC(=O)C3COc4ccccc4O3)cc2)n1 (stereo unspecified)	/	-12.7	12.8	15.3%	-25.1	-4.1%
CC1=C([N+](=O)[O-])C(c2ccc3c(c2)OCO3)N(C)C(=O)N1C (stereo unspecified)	/	-1.9	-5.6	20.6µM*	-13.2	8.2µM*
Cc1ccc(C2C(N)C(=O)N2c2ccc(C)cc2)cc1 (stereo unspecified)	-0.8%	2.5	3.0	11.2%	0.1	14.0%
O=C(Cc1coc2ccc3ccccc3c12)Nc1nccs1	3.6%	26.2	1.1	?	9.4	14.6µM*
Cc1ccc(C(=O)N2CCc3ccccc32)o1	-2.9%	-3.9	8.4	3.26µM*	14.5	-16.5%
CC(C)n1cc(/C=N/Nc2ccc(C(=O)O)cc2)c2ccccc21	/	40.6	0.2	1.6%	-26.4	-0.3%
Cc1ccc(C)c(N2CCN(C(=O)c3ccc4c(Cl)c5c(nc4c3)CCCC5)CC2)c1	0.1%	/	17.0	?	/	16.4µM*
CC(C)CC1NC(=O)c2cc3ccccc3cc2-n2c1nc1cc(Cl)ccc1c2=O (stereo unspecified)	-24.0%	73.3	1.0	18.4µM*	-6.0	?
Cc1ccc(N2CC(c3nc4ccccc4n3C)CC2=O)cc1C (stereo unspecified)	0.1%	-1.7	1.5	?	5.4	-18.1%
CCCCOC(=O)c1ccc(NC(=O)C(=O)CC(=O)c2ccc(OC)cc2)cc1	/	-4.1	3.7	16.4µM*	?	16.4µM*
O=C(c1ccccc1)C1CC=CCC1C(=O)c1ccccc1 (stereo unspecified)	/	-15.8	2.1	-27.4%	-14.8	-21.6%
CCc1nc2ccc(C(=O)NCC3CCCCC3)cn2c1N(C)Cc1ccc(OC)cc1	-1.9%	?	-2.6	?	0.7	?
CC(=O)N1CCN(CCS(=O)(=O)c2cc(Cl)ccc2Cl)CC1	0.3%	-65.4*	2.6	?	16.8	?
Cc1ccc(NC(=O)C2CCN(S(=O)(=O)c3ccc4[nH]c5c(c4c3)CCCCC5)CC2)cc1	-14.4%	/	1.8	14.6µM*	/	13µM*
Cc1cc(-c2cc(-c3ccccc3)on2)nc(NCC2CC2)n1	?	-4.4	4.5	-16.4%	12.6	-14.5%
CCc1ccc(-n2c(N3CCN(c4cccc(Cl)c4)CC3)nc3ccccc3c2=O)cc1	5.0%	/	-4.7	8.2µM*	/	6.51µM*
Cc1[nH]c2ccc(-c3n[nH]c(=S)n3Cc3ccccc3)cc2c1C	-2.7%	-57.1*	-4.9	16.4µM*	-3.3	23.1µM*

Compound activity from PubChem.
